About 83,000 compounds went through this panel and 20% of them were active in at least one assay; those are over-represented in the sample as a whole.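 How to read the values: 0–100, growth inhibition (40 = 60% inhibited); 0, no net growth; -100 to 0, cell death (-40 = 40% of starting cells died; -100 = all dead).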 Values without a mark were called inactive. Active and inactive are the calls of the source. Rule for the calls: active = growth percent below 10; inactive = the rest.
Tests used:
Assay in all cases: NCI-60 one-dose screen, 48 h (100 = growth as untreated, 0 = no growth, -100 = all killed)
Settings in all cases: 10 µM unless noted
NCI-H23 lung = tested on: NCI-H23 lung
NCI-H226 lung = tested on: NCI-H226 lung
NCI-H322M lung = tested on: NCI-H322M lung
HOP-62 NSCLC = tested on: HOP-62 NSCLC
NCI-H460 lung = tested on: NCI-H460 lung
HOP-92 NSCLC = tested on: HOP-92 NSCLC
NCI-H522 lung = tested on: NCI-H522 lung
A549/ATCC NSCLC = tested on: A549/ATCC NSCLC
786-0 renal = tested on: 786-0 renal
COLO 205 colon = tested on: COLO 205 colon
DU-145 prostate = tested on: DU-145 prostate
K-562 leukemia = tested on: K-562 leukemia
MALME-3M melanoma = tested on: MALME-3M melanoma
MDA-MB-231 breast = tested on: MDA-MB-231 breast
RXF 393 renal = tested on: RXF 393 renal
SF-268 CNS = tested on: SF-268 CNS
SF-295 CNS = tested on: SF-295 CNS
SF-539 CNS = tested on: SF-539 CNS
UACC-257 melanoma = tested on: UACC-257 melanoma
M14 melanoma = tested on: M14 melanoma

SMILES	growth (NCI-H23 lung)	growth (NCI-H226 lung)	growth (NCI-H322M lung)	growth (HOP-62 NSCLC)	growth (NCI-H460 lung)	growth (HOP-92 NSCLC)	growth (NCI-H522 lung)	growth (A549/ATCC NSCLC)	growth (786-0 renal)	growth (COLO 205 colon)	growth (DU-145 prostate)	growth (K-562 leukemia)	growth (MALME-3M melanoma)	growth (MDA-MB-231 breast)	growth (RXF 393 renal)	growth (SF-268 CNS)	growth (SF-295 CNS)	growth (SF-539 CNS)	growth (UACC-257 melanoma)	growth (M14 melanoma)
O=C1C(=O)N(CCCCn2cc(-c3ccccc3)nn2)c2ccccc21	101%	106%	103%	106%	99.9%	101%	100%	108%	102%	112%	105%	109%	92.9%	102%	114%	101%	102%	93.9%	100%	96.1%
CCCCC[C@H]1C/C=C2/C(=O)C(Cl)=C[C@@H]2C/C=C\CCCC(=O)O1	-34.5% (active)	-32.7% (active)	-74.2% (active)	-36.7% (active)	-16.6% (active)	-48.9% (active)	-73.1% (active)	-35.6% (active)	-73.4% (active)	-63.1% (active)	-83.1% (active)	2.39% (active)	-35.2% (active)	-10.7% (active)	-90.9% (active)	-37.1% (active)	-35% (active)	-76.7% (active)	-53.3% (active)	-52.8% (active)
N#CC1=C(N)Oc2ccc3ccccc3c2C1c1ccccc1Cl (stereo not given)	61.6%	70.8%	74.9%	38.7%	20.4%	69.1%	34.4%	53%	42.4%	39.3%	73.3%	13.2%	46.2%	51.3%	58.7%	57.7%	11.7%	35%	66.7%	13.4%
Cc1ccc(C)c2c1CCC2C(C)C (stereo not given)	91.9%	98.6%	97.9%	101%	105%	93.6%	94.8%	87.2%	98.7%	104%	103%	90.4%	101%	99.6%	112%	96.8%	102%	97.5%	89.6%	95%
CCN(CC)c1ccc(/C=C/c2cc(C)c3ccccc3n2)cc1	64%	61.1%	101%	46.7%	43%	82.2%	31.3%	53.9%	94.6%	24.7%	94.2%	25.3%	59.4%	42.4%	13.2%	82.5%	41.5%	48.4%	60.5%	38.2%
O=C1C(Cl)=C(Nc2ccc(S(=O)(=O)c3ccc(NC4=C(Cl)C(=O)c5ccccc5C4=O)cc3)cc2)C(=O)c2ccccc21	-12.9% (active)	91.2%	64.5%	36.1%	37.2%	-26.2% (active)	-67.4% (active)	74%	26.4%	-54.9% (active)	-15.1% (active)	8.57% (active)	-48.5% (active)	45.4%	-96% (active)	-56.3% (active)	34.1%	1.36% (active)	-81.3% (active)	-57.6% (active)
CCN1CCN(C(=O)[C@@]2(C)CC[C@]3(C)CC[C@]4(C)C(=CC(=O)[C@@H]5[C@@]6(C)CC[C@H](OC7C[C@@H](O)[C@@H](O)C(C)O7)C(C)(C)[C@@H]6CC[C@]54C)[C@@H]3C2)CC1 (stereo not given in full)	45.2%	26.3%	37%	26.9%	-79.5% (active)	0.911% (active)	38.6%	12.5%	-60.5% (active)	106%	2.94% (active)	8.78% (active)	2.56% (active)	6.15% (active)	60.4%	24.2%	-78% (active)	-59.2% (active)	14.8%	-55.2% (active)
CC(C)(C)c1[nH]nc2c1C(c1cc3ccccc3[nH]c1=O)Nc1cc(C(=O)OCc3ccccc3)ccc1N2 (stereo not given)	69%	74.8%	63%	65.1%	19.4%	87.7%	74.6%	41.6%	49.4%	84.3%	65%	17.1%	58.7%	63.3%	59.7%	58.9%	30.3%	66.1%	69.7%	55.6%
NC1=NN=C2N(N)C(=O)c3cnn(-c4ccccc4)c3N2c2nc(-c3ccccc3)cc(-c3ccccc3)c21	94.1%	87.4%	103%	96.8%	103%	96.7%	74.9%	100%	104%	116%	108%	92.9%	120%	89.4%	138%	105%	94.6%	103%	108%	99.2%
COc1ccc(OC)c(-c2c(C#N)c(-c3ccco3)nc3c2c(-c2ccccc2)nn3-c2ccccc2)c1	96.7%	90.1%	103%	106%	101%	78.5%	81.9%	94.9%	100%	119%	102%	105%	112%	90%	99.8%	96.2%	98.9%	92.6%	99.7%	108%
CC1(C)C(=O)/C(=C\c2ccco2)C[C@]2(C)[C@H]3CC[C@@H]4[C@@H](C(=O)/C=C/c5ccco5)CC[C@@]4(C)[C@]3(C)CC[C@@H]12	92.8%	103%	105%	83.2%	98.7%	17.6%	92.4%	96.9%	119%	-80.2% (active)	75.2%	85.6%	1.28% (active)	56%	101%	78.7%	100%	97.5%	16.8%	23.9%
COc1cc(/C=C2\C(=O)N(CC(O)COc3cc(O)c4c(=O)cc(-c5ccccc5)oc4c3)c3ccccc32)cc(OC)c1O (stereo not given)	88.8%	99.7%	96.5%	87.9%	85%	82.4%	64.1%	95.4%	98%	113%	85.6%	71.4%	99.1%	84.6%	101%	80%	95.1%	88.1%	110%	88.7%
Cc1csc(-c2ccc3c(c2)COC3(CCCN(C)C)c2ccc(F)cc2)c1 (stereo not given)	88.9%	95.8%	77%	-64.4% (active)	-45.7% (active)	34.3%	-38.8% (active)	31.3%	61.8%	-69.1% (active)	42.8%	-19.9% (active)	-71.9% (active)	44.3%	43.5%	57.2%	73.7%	73.9%	-57.7% (active)	-70.3% (active)
CC(=O)Cc1nsc(NC(=O)c2ccoc2COc2ccccc2)n1	95.2%	105%	94.3%	107%	107%	90.1%	94.1%	99.3%	98.7%	121%	106%	90.6%	96.8%	95%	113%	96.3%	98.6%	91.6%	93.2%	95.4%
CC(=O)Nc1cc(F)cc(C(F)(F)F)c1Cl	92.2%	91%	98.7%	99.3%	98.6%	93.7%	100%	103%	94.3%	109%	108%	112%	100%	110%	89.4%	98.2%	102%	97.6%	103%	99.2%
